The campaign covered roughly 290,000 compounds. About 27,000 (9.3%) were called active. This is one part of a sample in which actives are shown more often than they occur. Values without a mark were called inactive. No stated cut-off is given here; in the data, active means inhibition mostly above about 28% (no sharp cut-off); inactive means mostly below about 43%.
assay: A qHTS for Small Molecule Inhibitors of Shiga Toxin; details: Vero cells, Shiga toxin protein synthesis inhibition reporter; at 38.7 µM, hits give high values; further: 0% is about no effect

| SMILES | inhibition |
| --- | --- |
| Cc1ccc2c(c1)C(c1ccccc1)N(C(=O)c1ccc(F)cc1)CC(=O)N2 (configuration not stated) | -4.25% |
| COc1cccc(NC(=O)CN(C)CC(=O)Nc2ccc3c(c2)CCC3)c1 | -9.55% |
| Cc1sc2ncn(CC(=O)NCCCC(=O)NCc3ccc(F)cc3)c(=O)c2c1C | -6.98% |
| COCCn1cnc2c1c(=O)n(Cc1ccc(Br)cc1)c(=O)n2Cc1ccccc1 | 15.6% |
| COC(=O)c1sc(NC(=O)c2csc3c2CCCC3)nc1C | 76.1% (active) |
| COc1ccc(-c2cc(=O)c3c(O)cc(O[C@@H]4O[C@H](CO[C@@H]5O[C@@H](C)[C@H](O)[C@@H](O)[C@H]5O)[C@@H](O)[C@H](O)[C@H]4O)cc3o2)cc1O | -12.1% |
| O=C(c1ccc(S(=O)(=O)c2ccccc2)cc1)N1CCCCCC1 | 1.55% |
| Cc1ccc(-n2[nH]c(C)c(/C=N/NC(=O)c3cccc([N+](=O)[O-])c3)c2=O)cc1C | 62.4% (active) |
| COc1nc(NCc2ccc(Cl)cc2)nc(OC)n1 | 45.3% |
| O=S1(=O)CCO[C@H]2Cc3ccccc3[C@H]2N1Cc1ccccc1 | -2.08% |
| O=C(NC(=S)Nc1ccc(Cl)cc1Cl)C1CC1 | 97.9% (active) |
| CC(=O)Nc1ccc(S(=O)(=O)N2N=NC3C2C2CC4C3(CN(C(=O)OC(C)(C)C)S4(=O)=O)O2)cc1 (configuration not stated) | 19.4% |
| Cn1ncc2c(N3CCCCC3)nc(NCCCO)nc21 | 1.02% |
| CCS(=O)(=O)n1nc(-c2ccc(OC)cc2)nc1SC | 63.1% |
| CC(C)c1c(C(=O)N/N=C/c2ccc(-c3ccccc3)cc2)nnn1-c1nonc1N | -5.37% |
| CCN(CC)c1ccc(NC(=O)c2ccc(Cl)nc2)cc1 | 18.4% |
| COc1cccc(C(=O)Nc2ccc(NC(=O)c3ccco3)cn2)c1 | 124% (active) |
| O=C(NCCN1CCOCC1)c1c(F)c(F)c(F)c(F)c1F | 33.6% |
| CCCCN1Cc2c(nc3cc(-c4ccccc4)[nH]n3c2=O)C1=O | 2.49% |
| Nc1ccc(Nc2ccccc2)cc1 | -17% |
| O=C(c1ccccc1)c1ccc(OC(=O)N2CCCC2)cc1 | 47.5% (active) |
| CSC(=S)N/N=C/c1c[nH]c2ccccc12 | 18.5% |
| COCCn1c(SCC(=O)Nc2cc(Cl)ccc2OC)nc2c(c1=O)SC(C)C2 (configuration not stated) | 4.22% |
| COc1cccc(N(C(=O)CNC(=O)c2ccco2)C(C(=O)NC2CCCCC2)c2cccnc2)c1 (configuration not stated) | -9.43% |
| CC1(C)CC(=O)C/C(=N\NC(=O)c2cccs2)C1 | 18.8% |

| SMILES | inhibition |
| --- | --- |
| CCNC(=O)c1sccc1-n1cccc1 | -7.99% |
| Cc1cccc(OCC(=O)NCCNC(=O)c2cccnc2)c1 | -6.35% |
| CC(=O)Nc1cccc(NC(=O)CSc2nccn2Cc2ccc(F)cc2)c1 | -6.32% |
| O=C(Nc1ccccc1N1CCOCC1)c1ccc(OCc2cscn2)cc1 | 3.77% |
| CCOc1ccc(C(C(=O)NCCOC)N(CCOC)C(=O)CCC(=O)Nc2ccccn2)cc1 (configuration not stated) | -13.1% |
| Cc1cccc(NC(=O)CCN2CC(C)CC(C)C2)c1 (configuration not stated) | -6.03% |
| Cc1cc(Cl)ccc1OCCCC(=O)Nc1cccc(-n2cnnn2)c1 | -13.8% |
| COc1ccc2oc(-c3cccc(NC(=O)CSc4ccc(Cl)cc4)c3)nc2c1 | 13.6% |
| O=C(NCc1cccnc1)Nc1ccccc1F | 19.6% |
| CS(=O)(=O)N1CCc2cc(C(=O)Nc3ccccc3Br)ccc21 | 50.7% (active) |
| Cc1cccc(C(=O)N2CCc3c([nH]c4ccccc34)C2CC(C)C)n1 (configuration not stated) | 52.7% (active) |
| COc1cc2ccccc2cc1C(=O)Nc1ccc(NC(=O)c2cccs2)cc1 | 15.8% |
| CCS(=O)(=O)c1cc([N+](=O)[O-])c(Sc2ccccc2N)s1 | 101% (active) |
| N#CCC(=O)N/N=C/c1ccc(SCC(=O)Nc2ccccc2)o1 | 17.4% |
| O=C(O)c1ccc(-n2nc(-c3ccccc3)c3ccccc3c2=O)cc1 | 17.9% |
| O=C(NCc1ccco1)C1(c2ccc(Cl)cc2)CCCC1 | -3.65% |
| COC(=O)c1ccc(/C=C2/C(=O)Oc3ccccc32)cc1 | -14% |
| O=C(CN1C(=O)c2ccccc2S1(=O)=O)NC1CCCCC1 | -0.163% |
| COC(=O)CC1=NN(c2ccccc2)C(=O)C1 | 17.6% |
| O=S(=O)(c1ccc(Br)cc1)c1nc(-c2ccccc2)oc1N1CCOCC1 | -6.09% |
| Cc1nc(-c2ccc(Cl)cc2)sc1C(=O)NN | -18.4% |
| CCCNC(=O)COc1coc(CN2CCN(Cc3ccccc3)CC2)cc1=O | -16.7% |
| NC(=O)COc1ccc(C23CC4CC(CC(C4)C2)C3)cc1 | 58.8% (active) |
| O=C(NCc1ccc(Cl)cc1)C1CCN(S(=O)(=O)c2cccs2)CC1 | 4.43% |
| COc1cccc2[nH]c(C(=O)NCCc3ccccc3)cc12 | 67.7% (active) |

| SMILES | inhibition |
| --- | --- |
| N#CCC(=O)N/N=C/c1cn(Cc2ccc3ccccc3c2)c2ccccc12 | -10.8% |
| CCCCC1(C(=O)OCC)NC(c2ccc(O)cc2)C2C(=O)N(c3ccccc3)C(=O)C21 (configuration not stated) | -10.2% |
| CSc1ccccc1-c1nnc(-c2ccc(Cl)cc2)o1 | 0% (active) |
| O=C(Cn1ncc2c3ccccc3n(Cc3ccccc3)c2c1=O)NCCCN1CCOCC1 | 10.5% |
| CC(NS(=O)(=O)c1ccc(OCC(=O)N2CCCC2)cc1)c1ccccc1 (configuration not stated) | -8.81% |
| Cc1cc(C)nc(N/N=C/c2c(CO)cnc(C)c2O)n1 | 3.16% |
| CC(=O)Oc1cccc(N2C(=O)CC(Nc3ccc(N4CCOCC4)cc3)C2=O)c1 (configuration not stated) | 58.2% (active) |
| O=C(Nc1c2c(nc3ccccc13)CCCC2)c1ccccc1Br | 13.1% |
| CCOC(=O)N1CCN(S(=O)(=O)c2ccc(OC)cc2)CC1 | -26% |
| CS(=O)(=O)N1CCN(c2cccc(Cl)n2)CC1 | -4.33% |
| CCc1nc(Nc2ccc(NC(C)=O)cc2)c2oc3ccccc3c2n1 | -2.91% |
| CCOC(=O)c1cccc(NC(=O)C2CCN(c3ncnc4c3nc3n4CCCCC3)CC2)c1 | 10.8% |
| FC(F)(F)c1nnc2ccc(N3CCN(c4ccccc4)CC3)nn12 | -8.76% |
| Cc1ccc(CN2CCN(/N=C/c3ccco3)CC2)c(C)c1 | 11.6% |
| CN(C)/C=C(/C(=O)c1ccc(Cl)cc1)S(=O)(=O)c1ccccc1 | 64.1% (active) |
| CC1CCN(c2ccc(C(=O)Nc3nnc(C4CC4)s3)cc2[N+](=O)[O-])CC1 | 1.09% |
| Cc1cc2cc(CNC(=O)c3cccs3)ccc2[nH]1 | 21.3% (active) |
| CCOC(=O)c1cnc2ccc(F)cc2c1Nc1ccc2c(c1)OCCO2 | 35% (active) |
| CC(C)(C)c1ccc(C(=O)NCCC(=O)NCc2ccco2)cc1 | 6.3% |
| O=[N+]([O-])c1cc(Br)c(O)c(/C=N/Nc2nc3ccccc3s2)c1 | 30.3% |
| CN(C)CCNc1ccc(-c2n[nH]c(=O)c3ccccc23)cc1[N+](=O)[O-] | -10.6% |
| CC(CCc1ccc(O)cc1)NCc1ccc(Cl)cc1Cl (configuration not stated) | -4.82% |
| COc1ccc2nc(/N=C(\N)NC(=O)Nc3ccccc3)nc(C)c2c1 | 69.1% |
| CCCOc1ccc(N/C=C/C(=O)C(C)(C)C)cc1 | 49% (active) |
| CNC(=O)CN1C(=O)NC(c2ccccc2)(c2ccccc2)C1=O | -7.36% |

| SMILES | inhibition |
| --- | --- |
| O=C(NCCc1nnc2ccc(SCC(=O)N3CCOCC3)nn12)c1ccccc1 | -1.17% |
| COc1ccc(-c2cc(C(=O)N3CCN(c4ccc(F)cc4)CC3)no2)cc1 | 11.7% |
| COc1cc(/C=C2/C(=O)ON=C2C)ccc1OCc1cccc(F)c1 | 55.1% (active) |
| COc1ccc(NC(=S)N2CCc3cc(OC)c(OC)cc3C2)cc1 | 11.3% |
| CCc1ccc(NC(=O)C(C)OC(=O)/C=C/c2cccc([N+](=O)[O-])c2)cc1 (configuration not stated) | 15.5% |
| COc1ccc(O[C@H]2C=C[C@@H](c3ccccc3)O[C@@H]2CO/N=C/C[C@@H]2C=C[C@H](OC(C)=O)[C@@H](COC(C)=O)O2)cc1 | 16.1% |
| COc1ccccc1CN1CCNC(=O)C1CC(=O)N(C)CC1CCOCC1 (configuration not stated) | -2.77% |
| O=C1CCCN2N=C(SCC(=O)Nc3ccc(Br)cc3)SC2=N1 | -4.09% |
| CC(CCc1ccccc1)NC(=O)COC(=O)c1ccc(F)cc1 (configuration not stated) | -4.73% |
| CC(C)Cn1c(N)c(C(=O)NCc2cccs2)c2nc3ccccc3nc21 | -13.1% |
| Cc1[nH]n(-c2ccccc2)c(=O)c1/C=N/NC(=O)c1ccoc1C | 125% (active) |
| O=C(CNC(=O)c1ccco1)OCC(=O)c1ccccc1 | 46.8% |
| Cc1cc(C(F)F)n2nc(C(=O)Nc3ccc(S(=O)(=O)NC45CC6CC(CC(C6)C4)C5)cc3)nc2n1 | -15.3% |
| CCOc1cc(/C=N/Nc2cc(C)nc3ccc(C)cc23)ccc1O | 16.6% |
| Cc1noc(C)c1CSCC(=O)N(CCC(C)C)c1c(N)n(Cc2ccccc2)c(=O)[nH]c1=O | 6.62% |
| CNC(=O)[C@]1(C(F)(F)F)C[C@H](CCc2ccccc2)CCCO1 | 32.4% |
| COc1ccc(NC(=O)[C@H](NC(=O)[C@@H]2Cc3ccccc3CN2)c2ccccc2)cc1 | -2.7% |
| CCCCC(=O)Nc1ccc2c(c1)OCCO2 | 70.5% (active) |
| O=C(Cn1nc([N+](=O)[O-])nc1Br)NC1CCCCC1 | -1.71% |
| CCNS(=O)(=O)c1ccc(CCC(=O)N2CCN(c3cc(Cl)ccc3C)CC2)cc1 | -3.72% |
| O=C(CNC(=O)c1ccccc1F)c1ccc(Br)cc1 | 79.7% (active) |
| CCn1ccnc1CNC(=O)CC1C(=O)NCCN1CCCc1ccccc1 (configuration not stated) | 12.9% |
